DT40 TDP1 no CPT: qHTS for Inhibitors of human tyrosyl-DNA phosphodiesterase 1 (TDP1): qHTS in cells in absence of CPT; Potency, µM (top dose mostly 46.2 µM), without a hit: top-dose activity change, negative = growth inhibition, hits mostly inhibitors; hit rate 15% among 420,000; DT40 Tdp1-/- hTDP1 cells, no CPT, ATP luminescence, 48 h; further: potency means the concentration at half of the fitted maximal effect; on the % scale 0 is the no-effect control and ±100 the full control effect; nearly all actives have a fitted effect of over 55% in size
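A cellular qHTS used chicken DT40 cells lacking endogenous Tdp1 but carrying stably transfected human TDP1. Compounds were applied without camptothecin, and cell growth kinetics were judged by ATP-dependent luminescence after ≥48 hr.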
TDP1 cell CPT: qHTS for Inhibitors of human tyrosyl-DNA phosphodiesterase 1 (TDP1): qHTS in cells in presence of CPT | AID 686979, 2013 | Potency, µM (top dose mostly 46.2 µM), inactives show at the top dose activity change, negative = growth inhibition, hits mostly inhibitors | hit rate 12% among 420,000 | chicken DT40 Tdp1-/-;hTDP1 cells + 20 nM CPT, ATP luminescence, 48 h; further: potency means the concentration at half of the fitted maximal effect; on the % scale 0 is the no-effect control and ±100 the full control effect; nearly all actives have a fitted effect of over 55% in size
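Chicken DT40 Tdp1-/- cells complemented with human TDP1, 400 cells/well, exposed to compounds plus 20 nM camptothecin for at least 48 h at 37 C; viability read as ATP content by CellTiter-Glo luminescence.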
TDP1 inh: qHTS Assay for Inhibitors of Tyrosyl-DNA Phosphodiesterase (TDP1); Tyrosyl-DNA phosphodiesterase 1 (Homo sapiens), Q9NUW8; recombinant TDP1, AlphaScreen DNA substrate cleavage; Potency, µM (top dose mostly 130 µM), for the others: top-dose activity change, negative = inhibition, actives largely listed as inhibitors; hit rate 0.28% among 350,000; AID 485290, 2010; further: potency means the concentration at half of the fitted maximal effect; on the % scale 0 is the no-effect control and ±100 the full control effect; nearly all actives have a fitted effect of over 40% in size
Target sequence (Q9NUW8 whole entry, looked up): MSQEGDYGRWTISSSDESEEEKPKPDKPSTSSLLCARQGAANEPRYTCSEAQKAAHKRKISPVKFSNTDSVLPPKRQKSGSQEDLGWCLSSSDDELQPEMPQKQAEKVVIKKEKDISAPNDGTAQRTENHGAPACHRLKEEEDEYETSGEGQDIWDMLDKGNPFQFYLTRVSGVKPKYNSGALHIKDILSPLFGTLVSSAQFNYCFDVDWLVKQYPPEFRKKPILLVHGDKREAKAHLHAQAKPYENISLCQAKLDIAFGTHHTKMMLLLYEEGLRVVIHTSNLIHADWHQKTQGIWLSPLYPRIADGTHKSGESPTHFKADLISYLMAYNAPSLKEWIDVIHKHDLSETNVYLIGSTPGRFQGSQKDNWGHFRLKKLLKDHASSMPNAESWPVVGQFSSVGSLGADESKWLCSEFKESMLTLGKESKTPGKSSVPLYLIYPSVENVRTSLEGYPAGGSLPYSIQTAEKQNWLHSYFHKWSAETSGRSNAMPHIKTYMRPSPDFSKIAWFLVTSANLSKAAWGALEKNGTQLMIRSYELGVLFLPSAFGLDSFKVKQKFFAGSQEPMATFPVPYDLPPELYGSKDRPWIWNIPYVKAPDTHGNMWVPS
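Recombinant human Tdp1 (E. coli-expressed, 1 nM final) preincubated with compounds 15 min at room temperature, then 5'-biotin/3'-phosphotyrosine-FITC DNA substrate (15 nM final) added for 5 min. AlphaScreen beads (10 ug/ml final) added 10 min; cleavage lowers signal.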
uPA generation: qHTS for Inhibitors of Cell Surface uPA Generation; cell surface uPA generation assay, qHTS; Potency, µM (top dose mostly 38.3 µM), for inactives: top-dose activity change, negative = inhibition, usual class: inhibitors; hit rate 0.31% among 330,000; active means well fitted inhibition curve with a large enough effect; inconclusive means small, poorly fitted or top-dose-only effect; inactive means no such curve, though single readings can be large or run the other way; tested in mouse RAW 264.7 cells; further: potency means the concentration at half of the fitted maximal effect; on the % scale 0 is the no-effect control and ±100 the full control effect; nearly all actives have a fitted effect of over 55% in size
miR-21 act: qHTS Assay for Modulators of miRNAs and/orActivators of miR-21; HeLa miR-21 FLuc reporter, luciferase, 48 h; Potency, µM (series often up to 38.3 µM), for the others: at the highest dose activity change, positive = activation, usual class: activators; 340,000 tested, under 10 active; AID 2288, 2010;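 further: % of control where 0% means no effect; miR-21 action dims this reporter so a rising signal means less miR-21 action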
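HeLa cells stably expressing CMV-driven firefly luciferase with a downstream miR-21 binding sequence, endogenously expressing miR-21, were treated with titrations (up to about 40uM final) for 48 hours at 37 degree Celsius. Luciferase luminescence was read after lysis.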
Numbers without * were called inactive; ? = inconclusive; . = no result shown; [ ] = remark or other dose. This is a sample that favours compounds with a hit; in the whole collection about 16% have one here. Unless noted, the call rests on the fitted dose curve; in most records, active means well fitted curve in the direction sought with a large enough effect; inconclusive means small, poorly fitted or top-dose-only effect, or another doubt; inactive means no such curve, though single readings can be large; an effect the other way counts as inactive or inconclusive.

SMILES	DT40 TDP1 no CPT	TDP1 cell CPT	TDP1 inh	uPA generation	miR-21 act
CCOC(=O)c1c(CN2CCNCC2)nc2ccc(Cl)cc2c1-c1ccccc1	4.6µM*	4.6µM*	.	-1%	.
O=C1CCC(C(=O)N2CCCC2)CN1CCc1cccc(F)c1 (stereo unspecified)	-14%	1%	1%	12%	-2%
CN(C)c1cccc(NC(=O)c2cccc3c(-c4ccc(F)c(F)c4)coc23)c1	21µM*	?	.	.	.
COc1ccc(CCNC(=O)c2ccc(-c3ccc([N+](=O)[O-])cc3Cl)o2)cc1OC	8.2µM*	7.3µM*	8%	-5%	?
CCCn1c(N)c(C(=O)COC(=O)COc2ccc(Cl)c(C)c2)c(=O)n(C)c1=O	-19%	-10%	-3%	0%	.
CC1CC(C)CN(CCOCCSc2ccc(Cl)cc2)C1 (stereo unspecified)	16µM*	21µM*	-5%	-3%	7%
CCCCc1c(-c2ccc(OC)c(OC)c2)ncn1CCc1ccccc1OC	5.8µM*	5.8µM*	.	.	.
O=C(c1ccc([N+](=O)[O-])cc1)N1CCc2ccccc21	-13%	-6%	.	-3%	.
CSc1ccc2c(c1)C(N1CCN(C)CC1)Cc1ccc(F)cc1S2 (stereo unspecified)	16µM*	?	.	-21%	.
NC1=NC[C@H](Cc2ccc(O)cc2)N1CCc1cc(C(F)(F)F)cc(C(F)(F)F)c1	?	?	2%	-4%	-3%
Cc1nc(N)[nH]c(=O)c1CCCNS(=O)(=O)c1ccc([N+](=O)[O-])cc1	-3%	-13%	.	1%	.
CCOc1cc(/C=C2\C(=O)ON=C2c2ccccc2)cc(Br)c1O	?	?	.	-2%	-2%
CCOC(=O)C1=CN(Cc2cccc(F)c2)S(=O)(=O)N(CC)C1c1ccc(Br)cc1F (stereo unspecified)	?	?	-2%[56.1 µM]	9%	.
CSc1cccc(N2CC(C(=O)N3CCN(S(=O)(=O)c4ccccc4Cl)CC3)CC2=O)c1 (stereo unspecified)	23µM*	?	0%	3%	.
Cc1[nH]n(-c2ccccc2)c(=O)c1C(C[N+](=O)[O-])c1ccc(Cl)cc1 (stereo unspecified)	4.1µM*	3.3µM*	5%	-8%	0%
Cc1cc2ncn(/N=C/c3ccc([N+](=O)[O-])o3)c2cc1C	13µM*	13µM*	10%	?	11%
O=C(CCn1cnc2onc(-c3ccc(F)cc3)c2c1=O)Nc1ccc(F)c(Cl)c1	15µM*	13µM*	-1%	.	?
COc1cccc(-c2nc(SCC(=O)Nc3ccc4c(c3)OCCO4)c(-c3ccccc3)[nH]2)c1	18µM*	23µM*	12%	.	?
Cc1cc(C)c(NC(=O)Cn2c(=O)n(CCc3ccccc3)c(=O)c3ccccc32)c(C)c1	21µM*	15µM*	-2%	.	-2%
CCOC(=O)c1c(C)[nH]c(CCC(=O)Nc2ccccc2C(F)(F)F)c1C	?	?	-3%	.	9%
Fc1ccc(CNCCCSc2nnnn2-c2ccccc2)cc1	-23%	?	1%	.	1%
CCc1ccc(NC(=O)C2(C)Cc3ccccc3C(=O)O2)cc1 (stereo unspecified)	?	-28%	0%	5%	-57%
COC(=O)Cn1c(=NC(=O)c2nc3ccccc3s2)sc2cc(S(C)(=O)=O)ccc21	.	.	-3%	.	-10%
O=S(=O)(NCCc1nnc2ccc(SCc3cccc(Cl)c3)nn12)c1ccccc1	18µM*	15µM*	5%	.	-3%
CCc1ccc(NS(=O)(=O)c2ccc(OC)c3ncccc23)cc1	-6%	?	-2%	-3%	1%
